Screens deposited in PubChem BioAssay by National Center for Advancing Translational Sciences (NCATS).
VACV Venus inh = qHTS for Stage-Specific Inhibitors of Vaccinia Orthopoxvirus: Venus Reporter Primary qHTS; Vaccinia virus Venus reporter expression, fluorescence; Potency, µM (series often up to 36.5 µM), without a hit: top-dose activity change, negative = inhibition, hits mostly inhibitors; hit rate 0.46% among 330,000; calls by dose curve; tested in A549 cells; further: potency means the concentration at half of the fitted maximal effect; nearly all actives have a fitted effect of over 30% in size
HCV inh = qHTS Assay for Inhibitors of Hepatitis C Virus (HCV) | Huh7.5.1 HCVcc-Cre infection, luciferase reporter, 44 h | Potency, µM (titrated, usually from 41.8 µM), without a hit: top-dose activity change, negative = inhibition, actives largely listed as inhibitors | hit rate 3.4% among 340,000 | AID 651820, 2012; further: potency means the concentration at half of the fitted maximal effect
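Cells (1,000/well) were plated 4 h before compound, then infected with HCVcc-Cre virus (~0.5 moi). After 44 h further culture, infection was read as luciferase luminescence following a 15 min substrate incubation at room temperature.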
Sm TGR block = qHTS Assay for the Inhibitors of Schistosoma Mansoni Peroxiredoxins | purified TGR, DTNB reduction, TNB absorbance 405 nm | Potency, µM (series often up to 114 µM), without a hit: top-dose activity change, negative = inhibition, usual class: inhibitors | hit rate 3% among 360,000 | AID 485364, 2010; further: potency means the concentration at half of the fitted maximal effect; nearly all actives have a fitted effect of over 60% in size
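TGR 20 nM + NADPH 100 uM (dispensed conc.), cpd preinc 15 min RT; start with NADPH (500 uM addition) then DTNB (15 mM addition). Kinetic TNB absorbance, 405 nm filter. Four-parameter Hill fit across titration.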
HCMV antiviral = qHTS Assay for inhibitors of the human cytomegalovirus (HCMV); HFF cells, HCMV-luciferase reporter, 72 h; active compounds read low; activity change, negative = inhibition, % at 57.5 µM; hit rate 4.5% among 410,000; AID 1259415, 2018; in the data active means activity change below about -60%; inconclusive means no clear call, values can overlap the other calls; inactive means above about -39%
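Inhibition of viral replication was scored as loss of reporter luminescence in HFFs infected with HCMV-luciferase (MOI 1 PFU/cell) for 72 h; compounds tested at 2 doses, normalized to buffer and Salinomycin controls.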
FMDV antiviral = High Throughput Screening for Foot and Mouth Disease Virus Antivirals | FMDV antiviral cell-based qHTS | Potency, µM (doses to about 57.9 µM), for the others: at the highest dose activity change, negative = inhibition, usual class: inhibitors | hit rate 1.2% among 410,000; calls by dose curve; tested in HEK293T cells; further: read-out not given here; potency means the concentration at half of the fitted maximal effect; nearly all actives have a fitted effect of over 45% in size
Vaccinia mCherry = qHTS for Stage-Specific Inhibitors of Vaccinia Orthopoxvirus: mCherry Reporter Primary qHTS; Potency, µM (doses to about 36.5 µM), for inactives: at the top dose activity change, negative = inhibition, most hits filed as inhibitors; hit rate 0.63% among 310,000; Vaccinia virus mCherry reporter infection, fluorescence; AID 720579, 2013; calls by dose curve; tested in A549 cells; further: potency means the concentration at half of the fitted maximal effect; nearly all actives have a fitted effect of over 35% in size
Active calls of the source: *; i = inactive; ? = inconclusive; . = no result given; [ ] = dose if it differs, or a comment. Shown are actives, neighbours in structure and some others; about 9.3% of the full set was active somewhere. Unless noted, the call rests on the fitted dose curve; in most records, active means well fitted curve in the direction sought with a large enough effect; inconclusive means small, poorly fitted or top-dose-only effect, or another doubt; inactive means no such curve, though single readings can be large; an effect the other way counts as inactive or inconclusive. On the % scale 0 is the no-effect control and ±100 the full control effect.

SMILES	VACV Venus inh	HCV inh	Sm TGR block	HCMV antiviral	FMDV antiviral	Vaccinia mCherry
O=C(CN1CCN(S(=O)(=O)c2ccccc2)CC1)Nc1ccc([N+](=O)[O-])cc1	2.9%	?	-4.1%	-68.5*	0.0%	-1.7%
Cc1ccc2c(c1)C(=O)C(=O)N2Cc1ccc(OCCC(C)C)cc1	-7.8%	.	0.4%	-94.6*	-18.6%	-16.2%
CN(Cc1ccccc1)C(=O)c1ccc([N+](=O)[O-])o1	.	?	39.8µM*	-37.8	-4.1%	.
Clc1ccc(-c2nc(-c3ccccn3)no2)cc1Cl	-7.3%	1.3%	8.7%	65.6	.	-0.7%
c1ccc(-n2ncc3c(N4CCN(c5ccccn5)CC4)nc(N4CCOCC4)nc32)cc1	.	.	5.0%	.	.	.
Cc1cc(NC(=O)c2ccc(OCC3CCCO3)cc2)ccc1Br (stereo not given)	-29.6%	.	.	-80.6*	-19.1%	-27.3%
CCn1nc(C(=O)NNC(=O)C(Cc2ccccc2)NC(N)=O)c2ccccc2c1=O (stereo not given)	11.8%	2.4%	.	-19.1	-2.2%	-5.9%
Cc1oc(-c2ccc3c(c2)OCCO3)cc1C(=O)NC(Cc1ccccc1)C(=O)O (stereo not given)	11.6%	5.5%	35.5µM*	-16.5	40.1%	3.4%
Fc1ccc(Nc2nc(SCc3ccc(Cl)cc3)nc3ccccc23)cc1	-14.7%	.	11.6%	?	-9.9%	-7.1%
COc1ccc(C(=O)N/N=C/c2ccc(N3CCOCC3)o2)cc1OC	-16.3%	11.2%	7.94µM*	-38.9	-18.7%	-20.4%
O=C(NCc1ccc(F)cc1)c1c(O)nc2ccccn2c1=O	1.8%	.	6.9%	-61.5*	-7.0%	-1.5%
O=C(COc1cccc(NC(=O)c2cccc([N+](=O)[O-])c2)c1)c1ccc(F)cc1	?	?	-0.4%	12.0	?	-15.8%
Cn1c(SCC(=O)N/N=C/c2ccc([N+](=O)[O-])s2)nnc1-c1ccccc1	?	11.2µM*	?	-90.9*	?	28.2µM*
CCN(CCCNC(=O)c1nn(-c2ccc(OC)c(Cl)c2)c(=O)c2c1c1ccccc1n2C)c1cccc(C)c1	-7.8%	.	-13.3%	19.0	-6.0%	-10.5%
O=C(CC1C(=O)NCCN1Cc1ccc(F)c(F)c1)NCCn1cccn1 (stereo not given)	-10.7%	-6.6%	44.7µM*	-8.4	14.3%	-3.2%
Cc1ccc2nc(CSc3nnc(NC(=O)c4cccc(Br)c4)s3)cc(=O)n2c1	-5.9%	.	8.6%	-20.3	3.1%	i
Cc1ccc(CNC(=S)Nc2ccc(C)c([N+](=O)[O-])c2)cc1	-9.4%	-19.6%	-2.6%	3.9	-23.8%	i
O=c1c2c(nc3c(-c4ccc(Cl)cc4)c[nH]n13)CCCC2	4.47µM*	?	-11.1%	-77.7*	22.4µM*	?
CCS(=O)(=O)c1nc(S(=O)(=O)c2ccc(Cl)cc2)c(N2CCN(CCO)CC2)s1	.	-4.3%	-2.5%	-66.0*	-4.7%	.
CCC(NS(=O)(=O)c1ccc2c(c1)NC(=O)C(C)C(=O)N2)c1cccs1 (stereo not given)	-8.1%	12.8%	-1.4%	53.5	-29.5%	-26.6%
CC(C)(C)n1ncc2c(=O)n(CC(=O)OCc3ccccc3)cnc21	-19.1%	11.6%	3.4%	?	14.1µM*	.
Cc1ccc(OCCSc2nc3ccc(NC(=O)c4ccc5c(c4)OCO5)cc3s2)cc1	11.2µM*	.	6.1%	-5.8	?	?
Cc1nn(CC(=O)NCCc2ccco2)c(=O)c2nn(-c3ccccc3)c(C)c12	.	-11.2%	31.6µM*	-35.4	-11.0%	.
Fc1cccc(F)c1/C=C/c1ccc2ccccc2n1	-12.1%	-7.7%	-25.4%	54.7	-50.7%	-12.8%
Oc1ccccc1OCc1nc2ccccc2s1	.	-7.9%	8.5%	180.7	54.3%	.
Cn1nc(C(F)(F)F)c(/C=N/OC(=O)c2ccccc2)c1Cl	.	2.9%	-16.6%	19.7	-1.7%	.
CCOC(=O)c1ccc(NC(=O)/C(C#N)=C/c2ccc(OC)cc2)cc1	1.3%	.	6.2%	19.1	-7.1%	-13.2%
